# Assay results: PubChem BioAssay (Tox21)
# Inconclusive results are not listed. A call without a number means that no potency is given here. Values without a mark were called inactive. Activity calls are given as the source filed them. Calls follow the shape of the dose curve; as a rule, active = well fitted curve in the direction sought with a large enough effect in the repeat runs; inconclusive = weak or mixed curves; inactive = no such curve, though single readings can be large; an effect the other way counts as inactive or inconclusive.
# Columns and labels:
# [1] = qHTS RealTime-Glo MT Cell Viability Assay in HepG2 cells - 8 hour (AID 1224873); also: nearly all actives have a fitted effect of over 55% in size
# In short: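 Real-time viability: cells seeded at 600 per well together with NanoLuc and cell-permeant prosubstrate, compounds added after 5 h incubation. Luminescence tracked at 0, 8, 16, 24, 32 and 40 h of exposure.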
# [2] = qHTS RealTime-Glo MT Cell Viability Assay in HEK293 cells - 40 hour (AID 1224874); settings: RealTime-Glo luminescence; max response: active compounds read low; also: nearly all actives have a fitted effect of over 50% in size; also: potency is read from the fitted curve at half-maximal effect
# In short: (§1)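 600 cells/well were plated with the nonlytic NanoLuc/prosubstrate reagent, pre-incubated 5 h, then given 23 nL of compound in DMSO. Incubation at 37 C for 40 h, with luminescence from viable-cell-reduced substrate read repeatedly from 0 h.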
# [3] = A CellTox Green Cytotoxicity Assay to monitor cytotoxicity in HepG2 cells - 16 hour (AID 1224876); also: nearly all actives have a fitted effect of over 45% in size
# In short: (§2)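 HepG2 cells, 600/well, preincubated 5 h with CellTox Green dye, then exposed to Tox21 compounds in DMSO at 37 C for up to 40 h. Dead-cell DNA fluorescence read at the indicated time point.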
# [4] = qHTS RealTime-Glo MT Cell Viability Assay in HepG2 cells - 32 hour (AID 1224877); also: nearly all actives have a fitted effect of over 55% in size
# In short: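 Tox21 10K library screened in qHTS format on HepG2 cells carrying RealTime-Glo reagents. Compounds were added after a 5 h preincubation, and the luminescent signal from continuous culture was measured repeatedly during 40 h treatment.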
# [5] = A CellTox Green Cytotoxicity Assay to monitor cytotoxicity in HepG2 cells - 24 hour (AID 1224878); also: nearly all actives have a fitted effect of over 45% in size; also: potency is read from the fitted curve at half-maximal effect
# In short: as §2
# [6] = A CellTox Green Cytotoxicity Assay to monitor cytotoxicity in HepG2 cells - 40 hour (AID 1224879); also: nearly all actives have a fitted effect of over 40% in size; also: potency is read from the fitted curve at half-maximal effect
# In short: as §2
# [7] = qHTS RealTime-Glo MT Cell Viability Assay in HEK293 cells - 0 hour (AID 1224880); also: top concentration of the series differs between compounds; nearly all actives have a fitted effect of over 45% in size
# In short: as §1
# [8] = A CellTox Green Cytotoxicity Assay to monitor cytotoxicity in HEK293 cells - 24 hour (AID 1224875); also: series mostly up to about 77 µM; nearly all actives have a fitted effect of over 45% in size
# In short: (§3)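 HEK293 cells, 600/well, were preincubated 5 hours and then exposed to compounds at 37 C for up to 40 hours. A cell-impermeant cyanine dye staining dead-cell DNA was read by fluorescence at 0, 8, 16, 24, 32 and 40 h time points.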
# [9] = A CellTox Green Cytotoxicity Assay to monitor cytotoxicity in HEK293 cells - 32 hour (AID 1224881); also: nearly all actives have a fitted effect of over 40% in size
# In short: as §3
SMILES,Potency [1],Potency [2],Potency [3],Potency [4],Potency [5],Potency [6],Potency [7],Potency [8],Potency [9],max response [2]
Cc1cc(-c2ccc(N=Nc3cc(S(=O)(=O)O)c4ccccc4c3N)c(C)c2)ccc1N=Nc1cc(S(=O)(=O)O)c2ccccc2c1N,inactive,2.2 µM (active),inactive,inactive,inactive,inactive,inactive,–,–,–
CNC(=O)c1ccccc1Sc1ccc2c(/C=C/c3ccccn3)n[nH]c2c1,–,8.49 µM (active),inactive,inactive,inactive,inactive,–,inactive,inactive,–
O=C1CCc2cc(OCCCCc3nnnn3C3CCCCC3)ccc2N1,inactive,–,inactive,inactive,inactive,inactive,inactive,inactive,inactive,–
Cc1ccc(O)c(N)c1,inactive,–,inactive,inactive,–,–,–,inactive,inactive,–
CN1CCN(Cc2cc(-c3ccc4[nH]c(=O)oc4c3)co2)[C@@H](c2ccc(F)cc2)C1,inactive,26.5 µM (active),–,–,42 µM (active),42 µM (active),inactive,inactive,inactive,–
COC(=O)Nc1nc2ccc(C(=O)c3ccccc3)cc2[nH]1,inactive,0.477 µM (active),inactive,inactive,inactive,0.268 µM (active),inactive,inactive,inactive,–
CCCCCc1ccc(Cl)cc1,inactive,15.5 µM (active),inactive,inactive,inactive,inactive,inactive,inactive,inactive,–
CCn1c2ccccc2c2cc([N+](=O)[O-])ccc21,–,–,inactive,inactive,inactive,inactive,inactive,inactive,inactive,-23.8%
S=C([S-])NCCNC(=S)[S-].S=C([S-])NCCNC(=S)[S-].[Mn+2].[Zn+2],inactive,–,inactive,inactive,inactive,inactive,inactive,inactive,inactive,–
